Out of some 52,000 compounds screened, about 4,300 (8.3%) were called active. Cut-off read from the data, not from the text of the source: active = survival mostly below about 52% (no sharp cut-off); inactive = mostly above about 56%. Shown is part of a subset that was picked to be rich in actives.
What follows are compounds tested on DeltatarO mutant (assay: growth inhibition of S. aureus wild type versus tarO mutant, primary screen, teichoic acid synthesis inhibitors, RN4220, OD600 (AID 463173)). Conditions: OD600, 18 h, hits give low values, screened at 18.75 µg/mL (by protocol).
For `COc1ccc(-c2cc(C(F)(F)F)nc(SCCC(=O)Nc3ccccc3F)n2)cc1`, the survival was 77% (inactive).
With `CCC(=O)NC1CCC(c2ccccc2)CC1` (stereo not given) the survival was 97% (inactive).
With `CC(C)C(=O)Nc1ccc2nc(SCC(=O)N3CCc4ccccc43)sc2c1` the survival was 97% (inactive).
For `COc1ccc(C(=O)c2sc3nc(-c4ccc(C)cc4)cc(C(F)(F)F)c3c2N)cc1`, the survival was 134% (inactive).
In the case of `COc1ccc(Cl)cc1Nc1sc(C(=O)c2ccccc2)c(N)c1C(=O)Nc1ccccc1`, the survival is reported as 103% (inactive).
In the case of `COCCCNC(=O)c1ccc2c(c1)NC(=O)C(C(C)C)N2` (stereo not given), the survival is reported as 57% (inactive).
`Cc1cc(C)cc(NS(=O)(=O)c2ccc3[nH]cc(C(=O)NC4CCCCC4)c(=O)c3c2)c1` was tested, and the survival was 17% (active).
In the case of `COc1cccc(C(=O)Nc2ccccc2-c2nc(-c3ccc(C)cc3)no2)c1`, the survival is reported as 48% (active).
For `O=C(CCSCc1ccccc1Cl)NCc1ccc(F)cc1Cl`, the survival was 8% (active).
For `COc1cc(Cl)c(C)cc1NC(=O)c1cc2c(s1)-c1c(C)cccc1OC2`, the survival was 90% (inactive).
In the case of `CC1(C)CC2CC(C)(CN2C(=O)c2cc(-c3ccccc3)on2)C1` (stereo not given), the survival is reported as 99% (inactive).
With `CC(C)CC(=O)Nc1nc2c(s1)CC(C(C)(C)C)CC2` (stereo not given) the survival was 102% (inactive).
`CCCCOC(=O)c1ccc(NC(=O)Cc2coc3c(C)c(C)ccc23)cc1` was tested, and the survival was 79% (inactive).
For `O=C(Cn1cc(C(=O)c2ccco2)c2ccccc21)Nc1ccc(Br)cc1`, the survival was 88% (inactive).
For `Cc1nn(CCC(=O)NCc2ccc(N(C)C)cc2)c(=O)c2nn(-c3ccccc3)c(C)c12`, the survival was 95% (inactive).
In the case of `Cc1ccc(NC(=O)Cn2cc(S(=O)(=O)N3CCC(C)CC3)c3ccccc3c2=O)c(Br)c1`, the survival is reported as 84% (inactive).
`Cc1cc(C)c2c(c1)c(C)cc1nnc(SCC(=O)c3ccc(F)cc3)n12` was tested, and the survival was 63% (inactive).
With `CC1(C)OC2C(CO)OC(n3ncc(=O)[nH]c3=O)C2O1` (stereo not given) the survival was 86% (inactive).
For `CCCN(CCC)CN1C(=O)S/C(=C/c2ccc(N(CC)CC)cc2)C1=O`, the survival was 68% (inactive).
With `COc1ccc(-c2nn3c(=O)cc(CN4CCN(C(=O)Nc5cc(C)ccc5C)CC4)nc3s2)cc1` the survival was 99% (inactive).
With `Cc1ccc(NC(=O)CSc2nc(=O)n(Cc3ccncc3)c3c2CCC3)cc1Cl` the survival was 80% (inactive).
`CCOc1cccc(C2c3c(oc4ccccc4c3=O)C(=O)N2c2nc(C)c(C(=O)OC)s2)c1` (stereo not given) was tested, and the survival was 51% (inactive).
With `CC1CCc2c(sc3nnn(Cc4ccccc4)c(=O)c23)C1` (stereo not given) the survival was 3% (active).
With `Cc1cc(-c2nc3ncccc3o2)ccc1NC(=O)COc1cc(C)c(Cl)c(C)c1` the survival was 65% (inactive).
In the case of `Cc1ccccc1Nc1c(-c2ccc(Cl)s2)nc2cccc(C)n12`, the survival is reported as 99% (inactive).
For `CCc1ccc(-n2c(CCC(=O)O)ccc2-c2cccs2)cc1`, the survival was 52% (inactive).
With `Cc1ccc(-c2cc(-c3ccc4c(c3)NC(=O)CO4)nc3c2COc2ccc(C)cc2-3)cc1` the survival was 96% (inactive).
In the case of `COC(=O)c1cc(S(=O)(=O)N2CCN(c3ccc(OC)cc3)CC2)c[nH]1`, the survival is reported as 73% (inactive).
With `CCOc1ccc(CCNC(=O)CCCc2nnc3n(CC)c(=O)c4sccc4n23)cc1OCC` the survival was 92% (inactive).
`O=C(NC1CCCCC1)C(c1ccco1)N(Cc1ccccc1)C(=O)Cn1nnc2ccccc21` (stereo not given) was tested, and the survival was 69% (inactive).
`COc1ccc2c(c1)c1c(c(=O)n(CCc3ccccc3)c(=O)n1Cc1ccccc1)n2C` was tested, and the survival was 90% (inactive).
`COc1cc(OC)cc(C(=O)N2CCC(c3ccncc3)CC2)c1` was tested, and the survival was 89% (inactive).
In the case of `COc1ccc(NC(=O)N(Cc2ccco2)C2CCN(C(C)=O)CC2)c(OC)c1`, the survival is reported as 88% (inactive).
In the case of `Oc1ccc(NCc2ccccc2OCc2ccc(Cl)cc2)cc1`, the survival is reported as 91% (inactive).
For `COC(=O)c1c(NC(=O)c2cccs2)sc2c1C(C(=O)OC)CC2` (stereo not given), the survival was 94% (inactive).
With `COc1ccc(Cn2nnnc2C(c2ccccn2)N2CCc3ccccc3C2)cc1` (stereo not given) the survival was 74% (inactive).
In the case of `O=C(CSc1nc2c([nH]c3ccccc32)c(=O)n1-c1ccc(F)cc1)NC1CCCCC1`, the survival is reported as 83% (inactive).
With `Cc1oc(C(C)(C)C)cc1C(=O)NCCO` the survival was 77% (inactive).
`Cc1cccc(NC(=O)c2sc3nc(-c4cc5ccc(O)cc5oc4=O)[nH]c(=O)c3c2C)c1` was tested, and the survival was 46% (inactive).
In the case of `CCCCN(C)C(=O)C1CCC(Cn2c(=O)[nH]c3ccsc3c2=O)CC1` (stereo not given), the survival is reported as 0% (active).
In the case of `COc1ccccc1NC(=O)c1ncn(-c2ccccc2)n1`, the survival is reported as 115% (inactive).
`COc1cccc(C(=O)Oc2c(Sc3ccc(C)cc3)c(C)nn2C(C)(C)C)c1OC` was tested, and the survival was 21% (active).
For `CCOC(=O)c1cc2c(=O)n3ccccc3nc2n(Cc2ccco2)c1=NC(=O)c1ccc(OCC)cc1`, the survival was 37% (active).
With `COc1cccc(CNC(=O)CN(C)S(=O)(=O)c2ccc3[nH]c4c(c3c2)CCCC4)c1` the survival was 75% (inactive).
`Cc1ccc(Sc2c(C)nn(C(=O)COc3ccc(F)cc3)c2C)cc1` was tested, and the survival was 92% (inactive).
For `COc1ccc(C2C(=O)N(C3CCC(C)CC3)CC(=O)N2C2CCCCC2)cc1OC` (stereo not given), the survival was 76% (inactive).
In the case of `COc1ccc(-c2c(C)c3cc(OC(=O)N4CCOCC4)ccc3oc2=O)cc1`, the survival is reported as 79% (inactive).
With `CCC(C)NC(=O)c1cc2cc(S(=O)(=O)N3CCCCC3)ccc2n1C` (stereo not given) the survival was 55% (inactive).
For `Cn1c(SCC(N)=O)nc2c([nH]c3ccccc32)c1=O`, the survival was 88% (inactive).
For `CCOc1ccc(OCC)c(NC(=O)c2cnc3c(-c4ccccc4)c(C)nn3c2C)c1`, the survival was 91% (inactive).
With `Cc1ccc(C)c(-n2c3nc(=O)[nH]c(=O)c-3cc3c(C)nn(-c4ccccc4)c32)c1` the survival was 92% (inactive).
With `COc1ccc(N(CC(=O)NCc2ccc(F)cc2)S(=O)(=O)c2c(C)n[nH]c2C)cc1` the survival was 79% (inactive).
For `CCOc1cccc2sc(NC(=O)c3ccc(S(=O)(=O)N4CCCc5ccccc54)cc3)nc12`, the survival was 74% (inactive).
With `CCN(CC)c1ccc(NC(=O)Cn2ncc3c(C)n(Cc4ccccc4F)c(C)c3c2=O)c(C)c1` the survival was 79% (inactive).
In the case of `O=C(CCn1c(=O)c2cccn2c2ccc(F)cc21)NCCc1ccccc1Cl`, the survival is reported as 52% (inactive).
`CCc1ccc(Nc2nn(-c3ccc(OC(F)(F)F)cc3)nc2C(C)=O)cc1` was tested, and the survival was 92% (inactive).
`CCn1c(=O)c2cc(C(=O)Nc3cc(C)c(Cl)cc3OC)sc2c2ccccc21` was tested, and the survival was 69% (inactive).
With `COc1ccc(Cl)cc1NC(=O)c1c(C(=O)Nc2cccc(C)c2C)sc2nc(C)cc(=O)n12` the survival was 74% (inactive).
For `Oc1ccccc1C1OC2CCCCC2C2=CCCCC21` (stereo not given), the survival was 34% (active).
For `CCc1nn(Cc2cc(C)ccc2C)c(=O)c2cc3cc(C)ccc3n12`, the survival was 95% (inactive).
With `CCOC(=O)C1CCCN(C(=O)c2nn(-c3ccc(C)cc3)c(=O)c3c2c2ccccc2n3C)C1` (stereo not given) the survival was 90% (inactive).
In the case of `CC(=O)Nc1ccc(S(=O)(=O)Nc2cccc(-c3ccc(N4CCCCCC4)nn3)c2)cc1`, the survival is reported as 83% (inactive).
In the case of `COc1ccc2[nH]c(C)c(CCNS(=O)(=O)c3cc(F)ccc3OC)c2c1`, the survival is reported as 57% (inactive).
For `COC(=O)c1cc2sc(C)cc2n1Cc1ccccc1`, the survival was 95% (inactive).
`O=C(NCc1ccccc1)C(=O)NCC(c1ccco1)S(=O)(=O)c1cccs1` (stereo not given) was tested, and the survival was 96% (inactive).
In the case of `COc1cccc(-c2cn3c(n2)sc2cc(C(=O)NCCc4ccccc4)ccc23)c1`, the survival is reported as 38% (active).
In the case of `CCc1ccccc1-n1nnc(-c2nsc(NC(=O)c3ccc(C)c(C)c3)n2)c1C`, the survival is reported as 130% (inactive).
With `COc1ccc(N(Cc2cccs2)C(=O)COc2cccc(C)c2C)cc1` the survival was 17% (active).
For `COc1c(Cl)cc(Cl)cc1C(=O)Nc1cccc(-c2nc3ccccc3o2)c1C`, the survival was 109% (inactive).
`COc1ccc(CNC(=O)CN2C(=O)CCn3nc(-c4ccccc4)cc32)c(OC)c1` was tested, and the survival was 69% (inactive).
In the case of `Cc1ccc(C)c(Cn2c(=O)n(CCCC(=O)NCc3ccc4c(c3)OCO4)c(=O)c3sccc32)c1`, the survival is reported as 74% (inactive).
In the case of `Cc1cccc(NC(=O)COC(=O)CCCC2=NS(=O)(=O)c3ccccc3N2)c1`, the survival is reported as -2% (active).
In the case of `Cc1ccsc1CN(C(=O)COc1cccc(C)c1C)C1CCS(=O)(=O)C1` (stereo not given), the survival is reported as 82% (inactive).
`Cc1ccc(/C=C/c2nc3ccccc3[nH]2)cc1` was tested, and the survival was 67% (inactive).
With `Cc1ccc(-n2ncc(C(=O)NCc3ccc4c(c3)OCO4)c2C2CCN(C(=O)OC(C)(C)C)CC2)c(C)c1` the survival was 92% (inactive).
For `CC(C)=CCc1c(O)cc(O)c2c1OC(c1ccccc1)CC2=O` (stereo not given), the survival was 1% (active).
In the case of `COc1ccc(-c2nc3ccccc3n3c(-c4cccc(C)c4)c4c(=O)n(C)c(=O)n(C)c4c23)cc1`, the survival is reported as 71% (inactive).
In the case of `CCOC(=O)c1ccccc1NC(=O)N1CCC(CN2CCCCC2)CC1`, the survival is reported as 83% (inactive).
For `O=C1c2[nH]nc(-c3ccc(F)cc3)c2C(c2ccccc2F)N1c1ccccc1` (stereo not given), the survival was 10% (active).
With `CCCS(=O)(=O)NCCc1sc2nc(-c3ccc(Cl)cc3)nn2c1C` the survival was 70% (inactive).
For `Cc1ccc2oc(-c3ccc(Cl)cc3)c(O)c(=O)c2c1`, the survival was 72% (inactive).
With `COc1ccc(N(C)C(=O)c2nc(-c3cccc(F)c3)n3c2CCCCC3)c(OC)c1` the survival was 74% (inactive).
`CCc1ccc(NC(=O)c2ccc(F)c(S(=O)(=O)NC3CCCCCC3)c2)cc1` was tested, and the survival was -2% (active).
In the case of `Cc1ccc(-c2cc(C(F)(F)F)c(C#N)c(SCC(=O)Nc3ccccc3)n2)cc1`, the survival is reported as 53% (active).
With `COc1cccc(Cc2nc3ccccc3nc2SCC(=O)Nc2cc(OC)ccc2OC)c1` the survival was 47% (active).
In the case of `CCOC(=O)N1CCN(C(=O)c2ccc3c(c2)N(Cc2ccccc2F)C(=O)c2ccccc2S3(=O)=O)CC1`, the survival is reported as 72% (inactive).
In the case of `COC(=O)c1ccccc1NC(=O)c1c(NC(=O)c2ccco2)sc2c1CCC(C(C)(C)C)C2` (stereo not given), the survival is reported as 137% (inactive).
`Cc1cccc(N2CCN(C(=O)Nc3cn(CC(C)C)c(=O)c4ccccc34)CC2)c1C` was tested, and the survival was 69% (inactive).
`O=C(c1cccc(Cl)c1)N(Cc1ccco1)Cc1ccccc1Cl` was tested, and the survival was 32% (active).
In the case of `COc1ccccc1NC(=O)CN(c1cc(C)cc(C)c1)S(=O)(=O)c1c(C)[nH]c(=O)[nH]c1=O`, the survival is reported as 118% (inactive).
`O=c1cc(CSc2nnc(COc3ccccc3)o2)c2ccccc2[nH]1` was tested, and the survival was 107% (inactive).
With `Cc1ccccc1C(=O)Nc1ccc(C(=O)OCc2cc(=O)n3c4c(sc3n2)CCCC4)cc1` the survival was 118% (inactive).
In the case of `CCC(C(=O)Nc1cccc(C#N)c1)n1nc(-c2ccccc2)ccc1=O` (stereo not given), the survival is reported as 40% (active).
`COc1ccc(-n2nc3cc(C)c(NC(=O)c4ccc(C)cc4C)cc3n2)cc1Cl` was tested, and the survival was 83% (inactive).
For `Cc1cc(C)c2c(=O)cc(C(=O)NCc3ccc(S(N)(=O)=O)cc3)oc2c1`, the survival was 117% (inactive).

— PubChem BioAssay AID463173 (ICCB-Longwood Screening Facility, Harvard Medical School, 2010)
